Experiments:
Assay in all cases: DAPPL (digital affinity profiling via proximity ligation, sequencing); 10 mM Tris-HCl pH 7.5, 50 mM NaCl, 1 mM DTT, 4% glycerol, room temperature, 30 min; GST-TFs on glutathione beads, 16-mer random dsDNA library, 0.1% formaldehyde crosslink after washing; high values mean tight binding
FLI1 = target: T1, FLI1 (Homo sapiens, UniProt Q01543 1-452); settings: protein: recombinant; tags: N-terminal GST; dsDNA, one strand shown
T1 sequence: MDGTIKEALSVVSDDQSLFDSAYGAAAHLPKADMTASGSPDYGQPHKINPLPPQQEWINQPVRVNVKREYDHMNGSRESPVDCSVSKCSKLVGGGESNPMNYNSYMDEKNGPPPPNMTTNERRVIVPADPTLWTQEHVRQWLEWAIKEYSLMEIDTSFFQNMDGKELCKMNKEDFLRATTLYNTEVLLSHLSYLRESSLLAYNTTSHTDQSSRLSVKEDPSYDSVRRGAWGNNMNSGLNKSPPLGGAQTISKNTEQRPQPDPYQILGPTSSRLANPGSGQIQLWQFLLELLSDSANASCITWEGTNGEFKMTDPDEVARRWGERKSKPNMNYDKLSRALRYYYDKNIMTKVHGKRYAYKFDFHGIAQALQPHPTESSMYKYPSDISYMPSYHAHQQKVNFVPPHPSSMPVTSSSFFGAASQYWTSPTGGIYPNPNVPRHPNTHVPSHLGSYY
Method in brief: (§1)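 A tag-only sample was pooled with DNA-barcoded human transcription factors that had been expressed in yeast as GST fusions and captured on glutathione beads. The pools were incubated for 30 min at room temperature with 200 nmole of a random double-stranded 16-mer DNA library in Tris/NaCl/DTT/glycerol buffer, then washed, crosslinked with 0.1% formaldehyde, proximity-ligated (BsaI/T4 ligase, 1 h, 37 °C), PCR-amplified and sequenced on an Illumina NextSeq500. Binding signal is each hexamer's read frequency for a factor divided by its frequency for the tag-only sample.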

ELK1 = target: T2, ELK1 (Homo sapiens, UniProt P19419 1-428); settings: protein: recombinant; tags: N-terminal GST; dsDNA, one strand shown
T2 sequence: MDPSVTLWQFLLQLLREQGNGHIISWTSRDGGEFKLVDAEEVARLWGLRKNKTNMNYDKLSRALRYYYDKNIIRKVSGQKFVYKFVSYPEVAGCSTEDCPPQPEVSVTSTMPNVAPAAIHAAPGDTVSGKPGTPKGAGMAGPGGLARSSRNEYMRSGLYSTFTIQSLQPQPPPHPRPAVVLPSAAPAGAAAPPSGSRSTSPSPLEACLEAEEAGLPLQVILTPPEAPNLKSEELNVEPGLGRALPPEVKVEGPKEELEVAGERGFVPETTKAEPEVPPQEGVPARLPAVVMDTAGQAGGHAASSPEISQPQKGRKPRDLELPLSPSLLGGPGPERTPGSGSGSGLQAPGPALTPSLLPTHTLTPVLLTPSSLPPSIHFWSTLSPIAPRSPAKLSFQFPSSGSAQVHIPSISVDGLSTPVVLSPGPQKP
Method in brief: as §1

GABPA = target: T3, GABPA (Homo sapiens, UniProt Q06546 1-454); settings: protein: recombinant; tags: N-terminal GST; dsDNA, one strand shown
T3 sequence: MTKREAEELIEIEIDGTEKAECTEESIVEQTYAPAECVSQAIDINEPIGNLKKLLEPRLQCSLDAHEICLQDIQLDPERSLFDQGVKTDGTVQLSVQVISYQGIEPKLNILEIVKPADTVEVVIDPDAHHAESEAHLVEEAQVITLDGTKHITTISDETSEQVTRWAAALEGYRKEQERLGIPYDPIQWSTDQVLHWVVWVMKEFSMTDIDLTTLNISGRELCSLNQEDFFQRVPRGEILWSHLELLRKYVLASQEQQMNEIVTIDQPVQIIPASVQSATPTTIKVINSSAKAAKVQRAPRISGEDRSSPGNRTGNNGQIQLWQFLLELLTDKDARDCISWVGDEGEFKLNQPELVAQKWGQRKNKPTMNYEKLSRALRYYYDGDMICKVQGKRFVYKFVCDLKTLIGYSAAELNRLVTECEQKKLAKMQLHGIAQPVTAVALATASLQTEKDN
Method in brief: as §1

ERG = target: T4, ERG (Homo sapiens, UniProt P11308 1-479); settings: protein: recombinant; tags: N-terminal GST; dsDNA, one strand shown
T4 sequence: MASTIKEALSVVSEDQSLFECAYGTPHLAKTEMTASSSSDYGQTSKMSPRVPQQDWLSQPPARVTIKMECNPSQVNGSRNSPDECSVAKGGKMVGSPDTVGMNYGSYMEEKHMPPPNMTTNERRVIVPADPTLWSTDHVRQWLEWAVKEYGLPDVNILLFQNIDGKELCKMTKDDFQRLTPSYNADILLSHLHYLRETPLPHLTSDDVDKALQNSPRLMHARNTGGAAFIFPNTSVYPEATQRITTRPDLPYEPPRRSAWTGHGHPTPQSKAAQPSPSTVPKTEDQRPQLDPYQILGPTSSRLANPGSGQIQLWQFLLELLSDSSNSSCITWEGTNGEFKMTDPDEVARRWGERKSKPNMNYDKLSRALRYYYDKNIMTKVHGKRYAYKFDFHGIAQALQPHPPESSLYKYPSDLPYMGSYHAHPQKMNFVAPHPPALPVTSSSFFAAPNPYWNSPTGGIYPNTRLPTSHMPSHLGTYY
Method in brief: as §1

ELF1 = ELF1 (Homo sapiens, UniProt P32519 1-619); settings: protein: recombinant; tags: N-terminal GST; dsDNA, one strand shown
Method in brief: as §1

EHF = target: T5, EHF (Homo sapiens, UniProt Q9NZC4 1-300); settings: protein: recombinant; tags: N-terminal GST; dsDNA, one strand shown
T5 sequence: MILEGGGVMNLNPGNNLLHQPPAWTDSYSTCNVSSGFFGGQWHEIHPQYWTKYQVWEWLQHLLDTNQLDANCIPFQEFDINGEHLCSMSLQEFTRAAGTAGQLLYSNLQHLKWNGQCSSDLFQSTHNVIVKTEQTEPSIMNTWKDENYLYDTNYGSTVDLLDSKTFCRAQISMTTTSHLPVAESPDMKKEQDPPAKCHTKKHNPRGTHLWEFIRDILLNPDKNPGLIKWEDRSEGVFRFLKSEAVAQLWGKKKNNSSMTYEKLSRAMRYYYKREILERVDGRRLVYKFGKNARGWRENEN
Method in brief: as §1

SPI1 = SPI1 (Homo sapiens, UniProt P17947 1-270); settings: protein: recombinant; tags: N-terminal GST; dsDNA, one strand shown
Method in brief: as §1

SPIB = SPIB (Homo sapiens, UniProt Q01892 1-262); settings: protein: recombinant; tags: N-terminal GST; dsDNA, one strand shown
Method in brief: as §1

ELK3 = target: T6, ELK3 (Homo sapiens, UniProt P41970 1-407); settings: protein: recombinant; tags: N-terminal GST; dsDNA, one strand shown
T6 sequence: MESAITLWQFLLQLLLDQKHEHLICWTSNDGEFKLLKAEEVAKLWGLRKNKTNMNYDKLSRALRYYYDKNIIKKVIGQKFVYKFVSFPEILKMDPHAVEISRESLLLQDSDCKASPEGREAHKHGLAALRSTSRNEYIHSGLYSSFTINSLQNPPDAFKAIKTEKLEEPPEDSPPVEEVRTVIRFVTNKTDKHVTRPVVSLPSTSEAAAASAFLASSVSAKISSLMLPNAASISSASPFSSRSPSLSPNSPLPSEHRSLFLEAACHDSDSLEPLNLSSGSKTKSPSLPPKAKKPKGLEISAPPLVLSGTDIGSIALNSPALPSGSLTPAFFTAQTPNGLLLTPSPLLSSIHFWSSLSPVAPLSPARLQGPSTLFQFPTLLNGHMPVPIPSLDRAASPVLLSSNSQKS
Method in brief: as §1

FEV = target: T7, FEV (Homo sapiens, UniProt Q99581 1-238); settings: protein: recombinant; tags: N-terminal GST; dsDNA, one strand shown
T7 sequence: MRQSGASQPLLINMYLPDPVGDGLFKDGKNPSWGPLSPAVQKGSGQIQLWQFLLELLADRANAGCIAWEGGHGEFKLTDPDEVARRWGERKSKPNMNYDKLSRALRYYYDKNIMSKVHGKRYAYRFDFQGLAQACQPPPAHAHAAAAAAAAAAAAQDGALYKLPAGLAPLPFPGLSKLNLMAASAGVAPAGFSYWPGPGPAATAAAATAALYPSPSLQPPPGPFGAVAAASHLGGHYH
Method in brief: as §1

ETV5 = ETV5 (Homo sapiens, UniProt P41161 1-510); settings: protein: recombinant; tags: N-terminal GST; dsDNA, one strand shown
Method in brief: as §1

HSF1 = HSF1 (Homo sapiens, UniProt Q00613 1-529); settings: protein: recombinant; tags: N-terminal GST; chain copies: 3; dsDNA, one strand shown
Method in brief: as §1

SPIC = target: T8, SPIC (Homo sapiens, UniProt Q8N5J4 1-248); settings: protein: recombinant; tags: N-terminal GST; dsDNA, one strand shown
T8 sequence: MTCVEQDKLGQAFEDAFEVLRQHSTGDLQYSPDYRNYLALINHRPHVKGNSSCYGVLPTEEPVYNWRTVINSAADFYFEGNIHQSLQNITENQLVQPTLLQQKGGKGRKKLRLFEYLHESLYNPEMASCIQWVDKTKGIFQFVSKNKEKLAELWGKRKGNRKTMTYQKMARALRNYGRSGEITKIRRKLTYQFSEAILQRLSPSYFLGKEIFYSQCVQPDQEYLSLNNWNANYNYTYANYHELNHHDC
Method in brief: as §1

ELF4 = ELF4 (Homo sapiens, UniProt Q99607 1-663); settings: protein: recombinant; tags: N-terminal GST; dsDNA, one strand shown
Method in brief: as §1

ELK4 = target: T9, ELK4 (Homo sapiens, UniProt P28324-2 1-405); settings: protein: recombinant; tags: N-terminal GST; dsDNA, one strand shown
T9 sequence: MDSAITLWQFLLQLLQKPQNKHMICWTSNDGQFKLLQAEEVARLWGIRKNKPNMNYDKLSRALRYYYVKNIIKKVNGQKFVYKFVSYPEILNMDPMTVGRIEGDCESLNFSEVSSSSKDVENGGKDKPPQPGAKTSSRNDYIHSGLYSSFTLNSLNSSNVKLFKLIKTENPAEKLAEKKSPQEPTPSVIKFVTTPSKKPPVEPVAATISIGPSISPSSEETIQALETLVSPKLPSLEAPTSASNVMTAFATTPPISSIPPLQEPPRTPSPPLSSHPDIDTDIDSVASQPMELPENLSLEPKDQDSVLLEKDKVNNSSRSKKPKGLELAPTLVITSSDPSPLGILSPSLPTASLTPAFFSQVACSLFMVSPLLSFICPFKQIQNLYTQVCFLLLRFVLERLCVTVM
Method in brief: as §1

ETV2 = target: T10, ETV2 (Homo sapiens, UniProt O00321 1-342); settings: protein: recombinant; tags: N-terminal GST; dsDNA, one strand shown
T10 sequence: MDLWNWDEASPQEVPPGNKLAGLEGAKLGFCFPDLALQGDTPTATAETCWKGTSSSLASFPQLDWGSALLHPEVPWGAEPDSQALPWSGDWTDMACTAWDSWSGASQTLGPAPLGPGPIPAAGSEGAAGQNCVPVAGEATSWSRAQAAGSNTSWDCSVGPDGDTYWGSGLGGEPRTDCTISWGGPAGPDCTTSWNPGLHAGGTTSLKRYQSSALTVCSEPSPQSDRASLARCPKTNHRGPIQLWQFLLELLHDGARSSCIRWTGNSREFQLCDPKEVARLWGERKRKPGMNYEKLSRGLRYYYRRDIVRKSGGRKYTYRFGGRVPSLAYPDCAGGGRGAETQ
Method in brief: as §1

ELF3 = target: T11, ELF3 (Homo sapiens, UniProt P78545 1-371); settings: protein: recombinant; tags: N-terminal GST; dsDNA, one strand shown
T11 sequence: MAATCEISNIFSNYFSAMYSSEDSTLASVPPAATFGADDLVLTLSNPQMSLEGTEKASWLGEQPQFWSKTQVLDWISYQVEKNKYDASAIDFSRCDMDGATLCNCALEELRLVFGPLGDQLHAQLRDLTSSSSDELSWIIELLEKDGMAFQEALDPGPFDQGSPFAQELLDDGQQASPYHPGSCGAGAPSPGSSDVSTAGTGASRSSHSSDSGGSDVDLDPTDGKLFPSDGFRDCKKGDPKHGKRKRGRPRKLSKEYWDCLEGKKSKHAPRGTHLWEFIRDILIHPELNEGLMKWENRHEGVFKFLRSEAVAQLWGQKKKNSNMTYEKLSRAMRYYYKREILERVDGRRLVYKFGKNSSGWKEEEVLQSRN
Method in brief: as §1

CRX = CRX (Homo sapiens, UniProt O43186 1-299); settings: protein: recombinant; tags: N-terminal GST; dsDNA, one strand shown
Method in brief: as §1

ETV1 = ETV1 (Homo sapiens, UniProt P50549 1-477); settings: protein: recombinant; tags: N-terminal GST; dsDNA, one strand shown
Method in brief: as §1

Chain of HSF1 (Q00613 whole entry): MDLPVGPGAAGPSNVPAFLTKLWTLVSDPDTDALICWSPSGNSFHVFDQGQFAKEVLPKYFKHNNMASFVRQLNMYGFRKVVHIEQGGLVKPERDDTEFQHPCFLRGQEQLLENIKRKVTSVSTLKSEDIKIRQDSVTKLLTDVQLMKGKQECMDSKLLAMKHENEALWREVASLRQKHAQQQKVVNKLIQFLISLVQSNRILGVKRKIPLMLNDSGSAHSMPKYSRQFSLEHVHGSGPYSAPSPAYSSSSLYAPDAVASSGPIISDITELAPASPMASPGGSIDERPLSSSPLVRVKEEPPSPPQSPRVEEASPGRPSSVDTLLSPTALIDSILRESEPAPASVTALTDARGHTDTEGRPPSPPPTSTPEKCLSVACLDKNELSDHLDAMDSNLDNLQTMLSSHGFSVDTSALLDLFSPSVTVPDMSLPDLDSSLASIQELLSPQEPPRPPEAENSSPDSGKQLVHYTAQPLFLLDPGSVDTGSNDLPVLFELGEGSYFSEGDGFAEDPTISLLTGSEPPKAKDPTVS
Chain of ETV1 (P50549 whole entry): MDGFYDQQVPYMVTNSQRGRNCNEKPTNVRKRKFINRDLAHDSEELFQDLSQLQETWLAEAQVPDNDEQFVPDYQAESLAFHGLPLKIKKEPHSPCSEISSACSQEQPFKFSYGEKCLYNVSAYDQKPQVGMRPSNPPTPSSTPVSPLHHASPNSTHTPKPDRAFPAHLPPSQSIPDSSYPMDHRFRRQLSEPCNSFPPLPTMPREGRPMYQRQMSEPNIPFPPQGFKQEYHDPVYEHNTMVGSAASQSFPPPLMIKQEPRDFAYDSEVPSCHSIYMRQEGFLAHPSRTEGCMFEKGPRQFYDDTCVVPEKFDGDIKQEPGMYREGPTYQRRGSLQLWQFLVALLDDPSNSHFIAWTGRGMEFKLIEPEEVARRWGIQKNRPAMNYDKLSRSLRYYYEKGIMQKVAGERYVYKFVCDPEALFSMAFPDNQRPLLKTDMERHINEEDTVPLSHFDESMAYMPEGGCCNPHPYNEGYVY
Chain of CRX (O43186 whole entry): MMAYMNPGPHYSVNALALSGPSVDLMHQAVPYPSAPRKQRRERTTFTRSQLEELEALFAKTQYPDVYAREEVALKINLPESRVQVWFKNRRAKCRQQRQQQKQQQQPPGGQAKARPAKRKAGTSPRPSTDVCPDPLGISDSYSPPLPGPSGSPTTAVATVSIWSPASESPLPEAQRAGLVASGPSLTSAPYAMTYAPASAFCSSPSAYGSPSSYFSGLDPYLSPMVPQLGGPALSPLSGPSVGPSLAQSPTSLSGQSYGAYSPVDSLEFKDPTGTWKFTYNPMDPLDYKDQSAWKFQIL
Chain of SPIB (Q01892 whole entry): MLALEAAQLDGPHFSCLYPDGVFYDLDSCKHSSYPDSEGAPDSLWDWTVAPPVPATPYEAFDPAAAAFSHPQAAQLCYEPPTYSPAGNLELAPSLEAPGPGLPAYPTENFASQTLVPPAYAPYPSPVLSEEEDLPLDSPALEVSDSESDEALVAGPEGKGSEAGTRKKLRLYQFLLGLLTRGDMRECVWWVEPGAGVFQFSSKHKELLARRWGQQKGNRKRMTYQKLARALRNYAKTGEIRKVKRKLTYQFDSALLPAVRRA
Chain of ETV5 (P41161 whole entry): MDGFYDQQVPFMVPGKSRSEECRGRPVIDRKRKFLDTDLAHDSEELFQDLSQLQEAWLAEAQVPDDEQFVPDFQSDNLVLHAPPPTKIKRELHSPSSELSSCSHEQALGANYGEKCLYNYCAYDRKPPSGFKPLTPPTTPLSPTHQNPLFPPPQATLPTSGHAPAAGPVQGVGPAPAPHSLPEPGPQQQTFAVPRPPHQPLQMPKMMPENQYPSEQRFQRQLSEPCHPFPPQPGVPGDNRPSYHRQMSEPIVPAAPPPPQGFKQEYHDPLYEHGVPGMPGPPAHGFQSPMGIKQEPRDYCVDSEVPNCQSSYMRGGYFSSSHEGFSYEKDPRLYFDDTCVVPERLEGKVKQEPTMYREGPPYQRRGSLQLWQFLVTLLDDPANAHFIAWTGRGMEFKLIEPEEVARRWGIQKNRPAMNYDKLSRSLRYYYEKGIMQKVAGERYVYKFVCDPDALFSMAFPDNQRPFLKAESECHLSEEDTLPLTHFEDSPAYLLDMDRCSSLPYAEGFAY
Chain of ELF1 (P32519 whole entry): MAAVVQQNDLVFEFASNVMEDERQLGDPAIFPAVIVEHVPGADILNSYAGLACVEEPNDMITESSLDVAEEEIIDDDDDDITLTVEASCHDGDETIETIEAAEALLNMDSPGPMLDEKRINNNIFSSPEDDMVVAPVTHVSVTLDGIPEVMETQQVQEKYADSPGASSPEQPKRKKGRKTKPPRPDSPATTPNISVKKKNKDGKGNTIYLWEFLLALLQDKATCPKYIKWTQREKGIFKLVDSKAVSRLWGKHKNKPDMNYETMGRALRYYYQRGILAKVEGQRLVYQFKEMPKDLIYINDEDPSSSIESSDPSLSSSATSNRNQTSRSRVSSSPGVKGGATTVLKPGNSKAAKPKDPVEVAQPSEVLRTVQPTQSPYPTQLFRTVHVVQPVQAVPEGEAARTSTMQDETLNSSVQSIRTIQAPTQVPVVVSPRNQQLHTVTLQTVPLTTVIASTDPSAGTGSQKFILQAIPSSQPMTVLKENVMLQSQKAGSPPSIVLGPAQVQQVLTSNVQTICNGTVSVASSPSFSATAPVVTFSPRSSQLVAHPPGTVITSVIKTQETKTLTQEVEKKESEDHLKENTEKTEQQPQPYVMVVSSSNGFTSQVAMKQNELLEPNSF
Chain of ELF4 (Q99607 whole entry): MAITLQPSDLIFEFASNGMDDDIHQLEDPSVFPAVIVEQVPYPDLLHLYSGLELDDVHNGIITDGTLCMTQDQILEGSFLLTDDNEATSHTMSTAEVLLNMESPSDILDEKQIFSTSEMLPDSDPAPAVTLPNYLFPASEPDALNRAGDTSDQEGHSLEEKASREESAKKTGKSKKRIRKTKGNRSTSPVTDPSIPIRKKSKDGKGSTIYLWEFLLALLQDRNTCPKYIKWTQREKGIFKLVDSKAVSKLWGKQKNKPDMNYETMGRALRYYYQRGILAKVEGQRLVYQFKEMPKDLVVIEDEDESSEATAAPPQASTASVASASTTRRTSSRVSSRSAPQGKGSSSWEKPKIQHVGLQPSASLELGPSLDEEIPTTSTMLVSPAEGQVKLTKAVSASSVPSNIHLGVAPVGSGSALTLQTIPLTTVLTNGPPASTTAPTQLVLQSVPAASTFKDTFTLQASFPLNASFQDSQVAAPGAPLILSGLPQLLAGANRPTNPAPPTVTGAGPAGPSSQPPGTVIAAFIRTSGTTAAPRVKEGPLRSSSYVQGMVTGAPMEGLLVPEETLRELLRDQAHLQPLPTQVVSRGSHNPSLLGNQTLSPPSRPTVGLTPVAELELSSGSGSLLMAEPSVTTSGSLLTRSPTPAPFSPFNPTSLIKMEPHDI

ATTACG
binding signal (FLI1): 1.22 fold enrichment (6-mer frequency, TF over GST control) | binding signal (ELK1): 1.13 fold enrichment (6-mer frequency, TF over GST control) | binding signal (GABPA): 1.25 fold enrichment (6-mer frequency, TF over GST control) | binding signal (ERG): 1.17 fold enrichment (6-mer frequency, TF over GST control) | binding signal (ELF1): 1.2 fold enrichment (6-mer frequency, TF over GST control) | binding signal (EHF): 1.12 fold enrichment (6-mer frequency, TF over GST control) | binding signal (SPI1): 1.23 fold enrichment (6-mer frequency, TF over GST control) | binding signal (SPIB): 1.18 fold enrichment (6-mer frequency, TF over GST control) | binding signal (ELK3): 1.25 fold enrichment (6-mer frequency, TF over GST control) | binding signal (FEV): 1.16 fold enrichment (6-mer frequency, TF over GST control) | binding signal (ETV5): 1.26 fold enrichment (6-mer frequency, TF over GST control) | binding signal (HSF1): 1.54 fold enrichment (6-mer frequency, TF over GST control) | binding signal (SPIC): 1.02 fold enrichment (6-mer frequency, TF over GST control) | binding signal (ELF4): 1.14 fold enrichment (6-mer frequency, TF over GST control) | binding signal (ELK4): 1.28 fold enrichment (6-mer frequency, TF over GST control) | binding signal (ETV2): 1.17 fold enrichment (6-mer frequency, TF over GST control) | binding signal (ELF3): 1.14 fold enrichment (6-mer frequency, TF over GST control) | binding signal (CRX): 2.19 fold enrichment (6-mer frequency, TF over GST control) | binding signal (ETV1): 1.26 fold enrichment (6-mer frequency, TF over GST control)
